Screening results as filed in PubChem BioAssay.
Pf growth 48h: inhibits P. falciparum growth in the first generation, 48 h; AID 504832; Potency, µM (doses to about 28.7 µM), without a hit: top-dose activity change, negative = inhibition, usual class: inhibitors; P. falciparum luciferase growth in erythrocytes, 48 h; actives 5.9% (n = 310,000); note: potency is the fitted concentration of half-maximal effect
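Erythrocytes infected with P. falciparum carrying an integrated firefly luciferase reporter (2% hematocrit, 0.1% parasitemia final) were exposed to compounds in RPMI 1640 with 0.5% Albumax at 37 C, 5% CO2. Growth inhibition was scored as reduced luminescence.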
Lassa entry inh: blocks Lassa virus binding to or entry into cells | Lassa virus pseudotype entry inhibition, cell reporter | Potency, µM (doses to about 37.9 µM), for inactives: at the highest dose activity change, negative = inhibition, actives largely listed as inhibitors | actives 1.2% (n = 300,000) | AID 540256; calls by dose curve; tested in HEK293 cells; note: potency is the fitted concentration of half-maximal effect; nearly all actives have a fitted effect of over 50% in size
MARV entry inh: blocks Marburg virus binding to or entry into cells | actives 1.8% (n = 300,000) | Marburg virus pseudotyped entry inhibition, cell reporter | Potency, µM (highest dose often 37.8 µM), without a hit: top-dose activity change, negative = inhibition, hits mostly inhibitors; calls by dose curve; tested in HEK293 cells; note: potency is the fitted concentration of half-maximal effect
HCV inh: inhibitors of hepatitis C virus infection; Huh7.5.1 HCVcc-Cre infection, luciferase reporter, 44 h; Potency, µM (highest dose often 41.8 µM), inactives show at the highest dose activity change, negative = inhibition, most hits filed as inhibitors; actives 3.4% (n = 340,000); note: potency is the fitted concentration of half-maximal effect
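1,000 cells/well; 4 h culture; + compound; + HCVcc-Cre (~0.5 moi); 44 h; luciferase substrate, RT 15 min; read 15 sec.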
HCMV antiviral: human cytomegalovirus inhibition | HFF cells, HCMV-luciferase reporter, 72 h; stronger effect = lower value | activity change, negative = inhibition, % at 57.5 µM | actives 4.5% (n = 410,000) | AID 1259415; in the data active = activity change below about -60%; inconclusive = no clear call, values can overlap the other calls; inactive = above about -39%
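After 16 h attachment at 37C, HFF cells received test compound and HCMV-luciferase (1 PFU/cell); reporter luminescence read 72 h later, data normalized against buffer-only and known inhibitor Salinomycin.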
Pf growth 96h: P. falciparum growth inhibition at 96 hours; actives 6.9% (n = 320,000); P. falciparum luciferase reporter growth, 96 h; AID 504834; Potency, µM (top dose mostly 28.7 µM), for the others: top-dose activity change, negative = inhibition, most hits filed as inhibitors; note: potency is the fitted concentration of half-maximal effect
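Delayed-death screen, second-generation endpoint: infected erythrocytes, 2% hematocrit, 0.05% parasitemia final; 96 hours at 37 C, 5% CO2; luciferase detection reagent; luminescence decrease equals reduced growth.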
Starred values were filed as active, the others as inactive; ? = inconclusive; · = not tested or not shown; + = active, no number; [ ] = dose if it differs, or a comment. Sampled rows, rich in hits. Any-hit rate of the full collection: about 14%. Unless noted, calls come from the whole dose curve; as a rule, active = well fitted inhibition curve with a large enough effect; inconclusive = small, poorly fitted or top-dose-only effect, or another doubt; inactive = no such curve, though single readings can be large or run the other way. % is set by controls: 0 for no effect and ±100 for the full control effect.

SMILES	Pf growth 48h	Lassa entry inh	MARV entry inh	HCV inh	HCMV antiviral	Pf growth 96h
CC(C)Oc1ccccc1NC(=O)CSc1nccn1C	12.8%	?	?	12.2%	9.1	0.9%
CCn1c(=O)cc(SCC(=O)N2CCC(C)CC2)c2ccccc21	-8.2%	9.9%	?	?	57.1	?
CCOC(=O)c1[nH]c2ccccc2c1NC(=O)c1ccc(OCC)cc1	·	-0.1%[46.1 µM]	?	·	37.6	·
CCOC(=O)c1cc(C)n(CC2CCC(C(=O)Nc3ccc(OCC)cc3)CC2)c1C (centres undefined)	·	8.3%[46.1 µM]	·	·	-60.6*	·
COc1ccc(OC)c(CNC(=O)Cc2ccc(NC(=O)N3CCSc4ncccc43)cc2)c1	·	2.2%[46.1 µM]	·	·	0.0	·
O=C(NC1CCCC1)c1ccc([N+](=O)[O-])s1	0.7%	-41.9%	-10.6%[46.1 µM]	?	-32.1	10.4µM*
Cc1cccc(NC(=O)CS(=O)(=O)c2nc(-c3ccccc3)cn2-c2cccc(Cl)c2)c1C	·	-17.7%[46.1 µM]	-12.3%[46.1 µM]	·	33.6	·
CC1(c2ccc(F)cc2)OC(=O)c2c1ccc1ccccc21 (centres undefined)	·	·	·	·	-33.4	·
CCCn1c(SCCN2CCOCC2)nc2c1c(=O)n(C)c(=O)n2C	1.0%	·	·	15.7%	-37.6	17.2%
CCN(CC)c1ccc(/C=N/NC(=S)NCc2ccc(OC)cc2)cc1	?	3.66µM*	?	?	15.6	?
Cc1cccc(NC(=O)c2ccc([N+](=O)[O-])s2)n1	?	·	·	15.5%	-77.7*	8.28µM*
O=C(CSCc1ccc(F)cc1)N1CCN(c2ccccc2)CC1	31.2%	?	-2.4%	0.8%	0.0	75.3%
CC(C)c1ccc(S(=O)(=O)N2CCN(Cc3cccc(F)c3)CC2)cc1	·	5.3%[46.1 µM]	·	·	-3.9	·
CC(C)c1cc(-c2nc(-c3ccccc3)no2)n[nH]1	·	18.2%[46.1 µM]	·	·	-39.4	·
COC(=O)c1cn(C(=O)c2ccc(C)c(C)c2)c2ccccc12	10.7%	?	3.0%	-12.8%	?	0.0%
COc1cc2c(cc1OC)C1O[C@](CCCCN3C(=O)c4ccccc4C3=O)(C2)OC2=C1C(=O)CC(C)(C)C2	0.239µM*	·	-8.8%[14.2 µM]	·	·	?
CC(C)(C)c1ccccc1OCCOCCNCc1ccccc1	8.28µM*	-27.1%	?	12.5%	9.9	23.0%
COc1ccc(-c2csc3ncnc(N4CCN(c5ccc(OC)cc5)CC4)c23)cc1	?	·	·	?	15.4	13.1µM*
Cc1ccc(CSC2=Nc3ccccc3C3=NC(CC(=O)NCc4ccco4)C(=O)N23)cc1 (centres undefined)	1.31µM*	-1.7%	4.9%	?	-3.3	·
Cc1cc2c(NC3CCCCC3)ncnc2s1	-15.5%	?	?	10µM*	?	-18.6%
CCN(C(=O)c1cc(S(=O)(=O)N2CCCC2)cn1C)c1ccc(OC)cc1	·	-12.4%[46.1 µM]	·	·	-33.4	·
COCCCn1c(=S)[nH]c2c(sc3ccccc32)c1=O	18.5%	25.5%	13.4%[46.1 µM]	-11.9%	-21.6	10.4µM*
Cc1ccc(S(=O)(=O)N2c3ccccc3OCC2c2ccccc2)cc1 (centres undefined)	2.62µM*	-23.2%	?	35.5µM*	?	?
Cn1c(=O)c2c(nc(N3CCOCC3)n2Cc2c(F)cccc2Cl)n(C)c1=O	4.7%	?	-13.0%	-0.4%	34.1	0.9%
O=C(NCc1ccc2c(c1)OCO2)c1cc(-c2ccccn2)nc2ccccc12	191.0%	-27.5%	-32.7%[46.1 µM]	10µM*	-19.3	?
COc1cc(Cl)c(NC(=O)c2cc(S(=O)(=O)N3CCOCC3)cn2C)c(OC)c1	·	-0.9%[46.1 µM]	·	·	14.2	·
